CBX7 inh = CBX7 inhibition, primary AlphaScreen | O95931 | AlphaScreen His6-CBX7 / biotin-H3K27me3 peptide binding; stronger effect = lower value | normalised signal (fraction of DMSO) (no concentration beside the values) | 66,000 compounds, 1.1% hits | AID 1224903; in the data active means normalised signal below about 0.5
Target sequence (O95931 whole entry, looked up): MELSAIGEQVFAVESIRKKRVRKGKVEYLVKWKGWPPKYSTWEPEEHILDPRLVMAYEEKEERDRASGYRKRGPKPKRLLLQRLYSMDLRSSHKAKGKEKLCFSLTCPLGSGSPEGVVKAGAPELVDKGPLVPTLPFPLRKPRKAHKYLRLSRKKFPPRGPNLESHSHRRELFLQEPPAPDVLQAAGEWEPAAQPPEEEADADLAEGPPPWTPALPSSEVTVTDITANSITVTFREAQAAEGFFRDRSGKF
The depositor's hits bear a star; ! = not confirmed by another sample. Many of the other results were omitted from the sample, so hits are more common in it than they were.

Results for CCn1c(=O)c(C(=O)NC(C)c2ccccc2)c(O)c2ccccc21 (stereo not given) ?
CBX7 inh: 1.4

How did O=C(CN1C(=O)CCSc2ccccc21)NCCN1CCOCC1 do in these assays?
CBX7 inh: 1

Results for COc1ccc(Nc2ncc(C(=O)Nc3cccc(Cl)c3)c3ccccc23)cc1 ?
CBX7 inh: 0.2*

What do the screens show for `CCOc1ccc(C(=O)Nc2c3c(nn2-c2cccc(C)c2C)CSC3)cc1OCC`?
CBX7 inh: 1.1

How did Cc1ccnc(Nc2nc(-c3c(C)nc4cc(C)ccn34)cs2)c1 do in these assays?
CBX7 inh: 0.68

What do the screens show for `COc1ccc(NC(=O)CSc2nccn2-c2ccc(Cl)cc2)c(OC)c1`?
CBX7 inh: 0.49*

What do the screens show for `Cc1ccccc1Nc1c(-c2ccccc2)nc2cccc(C)n12`?
CBX7 inh: 1

What do the screens show for `CCCCOc1cccc(-c2nc3c(C(=O)OC)c[nH]n3c2NC2CCCCCC2)c1`?
CBX7 inh: 0.46*

How did O=C(CCN1C(=O)c2cccnc2C1=O)Nc1cccc(F)c1 do in these assays?
CBX7 inh: 0.44*

What do the screens show for `COc1ccccc1OCCSc1nc2ccccc2n1C`?
CBX7 inh: 1

How did CCOC(=O)c1c(NC(=O)CN2CCCCC2)sc2c1CCCC2=O do in these assays?
CBX7 inh: 0.99

How did Cc1cc(N2CCC(C)CC2)nc2ccc(NC(=O)CCC(=O)NCCC(C)C)cc12 do in these assays?
CBX7 inh: 1

How did Cc1onc(-c2ccccc2Cl)c1C(=O)Nc1ccc(OCc2ccccc2)cc1 do in these assays?
CBX7 inh: 0.94

Results for COc1ccc(N2C(=O)c3ccc(C(=O)Nc4ccccc4C(=O)O)cc3C2=O)cc1 ?
CBX7 inh: 1.1

How did Cc1ccccc1Nc1c(-c2ccccn2)nc2cnccn12 do in these assays?
CBX7 inh: 0.8

How did Clc1ccc(CN2CCN(Cc3cccnc3)CC2)cc1 do in these assays?
CBX7 inh: 1

Results for CCN(CCNC(=O)c1cc(-c2cccnc2)nc2ccccc12)c1ccccc1 ?
CBX7 inh: 0.47*

How did CCOc1ccc2nc(N3CCCC(C(=O)N4CCN(c5ncccn5)CC4)C3)sc2c1 (stereo not given) do in these assays?
CBX7 inh: 0.94

What do the screens show for `COc1ccccc1CN1C(=O)Cn2cccc2C1C(=O)NC1CCCCCCC1` (stereo not given)?
CBX7 inh: 0.98

Results for O=C(CN1CCN(Cc2cccc(Cl)c2)C1=O)NC1CCCCC1 ?
CBX7 inh: 1

What do the screens show for `CCC(Cc1ccccc1)NC(=O)CS(=O)(=O)Cc1nc(-c2ccc(C)cc2)oc1C` (stereo not given)?
CBX7 inh: 1.1

How did O=C(Nc1cccc(-c2nc3ccccc3s2)c1)c1ccc(S(=O)(=O)N2CCCCCC2)cc1 do in these assays?
CBX7 inh: 1.1

How did CCOC(=O)c1[nH]c2ccc(OCc3ccccc3)cc2c1C do in these assays?
CBX7 inh: 1.1

Results for Cc1ccc2nc(-c3ccncc3)c(Nc3ccccc3C)n2c1 ?
CBX7 inh: 0.89

Results for Oc1ccc(-c2nc(-c3ccccc3)c(-c3ccc(F)cc3)[nH]2)cc1O ?
CBX7 inh: 0.78

How did Cc1ccc(-c2nnc(Nc3ccc(O)cc3)c3ccccc23)cc1S(=O)(=O)NC(C)(C)C do in these assays?
CBX7 inh: 0.67

What do the screens show for `COc1cccc(-c2nnc(NC(=O)c3ccc(S(=O)(=O)N4CCCC4)cc3)o2)c1`?
CBX7 inh: 0.89

What do the screens show for `Cc1ccc(Nc2nc(-c3ccc(I)cc3)cs2)cc1C`?
CBX7 inh: 0.78

How did CC(C)c1ccc2oc(-c3ccc(NC(=O)c4ncn[nH]4)cc3)nc2c1 do in these assays?
CBX7 inh: 0.026*

How did CCCCN(C)CCCNC(=O)c1cc(Nc2ccc(OC)c(OC)c2)nc2ccccc12 do in these assays?
CBX7 inh: 0.74

How did CC(C)c1ccc(Nc2c3c(nc4ccc(Cl)cc24)CCCC3)cc1 do in these assays?
CBX7 inh: 1.1

How did Oc1cccc(-c2nc(-c3ccccc3)c(-c3ccccc3)[nH]2)c1 do in these assays?
CBX7 inh: 0.34*

What do the screens show for `Cc1cccc(NC2c3ccccc3C(=O)N2c2ccc(Cl)cn2)c1C` (stereo not given)?
CBX7 inh: 0.93

What do the screens show for `C=CCNC(=O)C1CC(c2cc(OC)ccc2OC)=NO1` (stereo not given)?
CBX7 inh: 1.1

How did CCN(c1ccccc1)S(=O)(=O)c1ccc(C(=O)Nc2nnc(C)o2)cc1 do in these assays?
CBX7 inh: 0.052*

Results for OC1CCCc2c1[nH]c1ccc(OCc3ccccc3)cc21 (stereo not given) ?
CBX7 inh: 0.43*

How did O=C(NCc1cccs1)c1cc(-c2ccc3c(c2)OCO3)nc2ccccc12 do in these assays?
CBX7 inh: 1

Source: PubChem BioAssay
